{
  "source": "PubChem BioAssay AID743343",
  "about": "(Broad Institute, 2014)",
  "note": "Measured potencies and affinities stand elsewhere. Activity calls are given as the source filed them. No rule for the calls is given here.",
  "data": [
    {"system": "Drosophila melanogaster bursicon receptor LGR2 (rickets)", "assay": "blockers of bursicon-stimulated LGR2 cAMP reporter – cell-based, HEK293, CRE-luciferase reporter, cherry pick, set 2, dose response (AID 743343)", "conditions": "bursicon-induced cAMP antagonist; series mostly up to 35 µM; activity change, negative = inhibition: at the top concentration", "values": [
      {"compound": "Cc1ccc2c(c1)C1CN(C)CCC1N2C(=O)c1cn(-c2ccccc2)nc1-c1ccccc1", "note": "(stereo not drawn)", "activity change, negative = inhibition": "-34.1% (inactive)"},
      {"compound": "O=C(O)c1nn(Cc2ccc(Cl)cc2Cl)c2ccccc12", "activity change, negative = inhibition": "-2.47% (inactive)"},
      {"compound": "O=c1c2ccccc2nc(/C=C/c2ccc([N+](=O)[O-])o2)n1-c1ccc(O)cc1", "activity change, negative = inhibition": "13.4% (inactive)"}
    ]}
  ]
}
